Among all 5,500 compounds or so, about 2,000 (36%) were called active. Inconclusive results (about 18%) are left out. Rule as the data show it: active = normalized growth mostly below about 0.91 (no sharp cut-off); inconclusive = no clear call, values can overlap the other calls; inactive = mostly above about 0.92. The list shows a part of the results.
Assay: chemical genetic growth profiling, strain panel (AID 1159580);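 also: tested at 20 µM; growth read once vehicle control cultures reached saturation at 30 °C; 1 = growth at the plate median or of vehicle wells; lower values mean less growth of the strain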
Conditions: growth OD

Measured: normalized growth

CN1CCN(C(c2ccccc2)c2ccccc2)CC1
inactive: S. cerevisiae deletion strains, locus YJR075W, strain HOC1, hits give low values 1 | S. cerevisiae deletion strains, locus YKL009W, strain mrt4, hits give low values 0.963 | S. cerevisiae deletion strains, locus YKL068W, hits give low values 0.977 | S. cerevisiae deletion strains, locus YKL085W, strain MDH1 (second series), hits give low values 0.973 | S. cerevisiae deletion strains, locus YKL085W, strain MDH1, hits give low values 0.973 | S. cerevisiae deletion strains, locus YKL160W, strain elf1, hits give low values 0.965 | S. cerevisiae deletion strains, locus YKL190W, strain CNB1, hits give low values 0.974 | S. cerevisiae deletion strains, locus YKR001C, strain vps1, hits give low values 0.974 | S. cerevisiae deletion strains, locus YKR026C, strain gcn3, hits give low values 0.992 | S. cerevisiae deletion strains, locus YKR091W, strain srl3, hits give low values 0.98 | S. cerevisiae deletion strains, locus YLL001W, strain dnm1, hits give low values 0.996 | S. cerevisiae deletion strains, locus YLL026W, hits give low values 0.999 | S. cerevisiae deletion strains, locus YLL041C, strain sdh2, hits give low values 0.971 | S. cerevisiae deletion strains, locus YLR027C, strain aat2, hits give low values 0.985 | S. cerevisiae deletion strains, locus YLR039C, strain RIC1, hits give low values 1 | S. cerevisiae deletion strains, locus YLR058C, strain SHM2, hits give low values 0.999 | S. cerevisiae deletion strains, locus YLR102C, strain apc9, hits give low values 0.967 | S. cerevisiae deletion strains, locus YLR113W, strain HOG1, hits give low values 0.994 | S. cerevisiae deletion strains, locus YLR221C, strain rsa3, hits give low values 1.02 | S. cerevisiae deletion strains, locus YLR258W, strain gsy2, hits give low values 0.978 | S. cerevisiae deletion strains, locus YLR262C, strain YPT6 (second series), hits give low values 1 | S. cerevisiae deletion strains, locus YLR262C, strain YPT6, hits give low values 1.03 | S. cerevisiae deletion strains, locus YLR268W, strain sec22, hits give low values 0.965 | S. cerevisiae deletion strains, locus YLR320W, strain mms22, hits give low values 0.992 | S. cerevisiae deletion strains, locus YLR330W, strain CHS5, hits give low values 0.989 | S. cerevisiae deletion strains, locus YLR342W, strain FKS1 (second series), hits give low values 1.03 | S. cerevisiae deletion strains, locus YLR342W, strain FKS1, hits give low values 0.991 | S. cerevisiae deletion strains, locus YLR357W, strain rsc2, hits give low values 0.948 | S. cerevisiae deletion strains, locus YLR370C, strain arc18, hits give low values 0.989 | S. cerevisiae deletion strains, locus YLR371W, strain rom2, hits give low values 0.974 | S. cerevisiae deletion strains, locus YLR384C, strain iki3, hits give low values 0.965 | S. cerevisiae deletion strains, locus YLR418C, strain cdc73, hits give low values 0.934 | S. cerevisiae deletion strains, locus YML016C, strain PPZ1, hits give low values 1 | S. cerevisiae deletion strains, locus YML032C, strain rad52, hits give low values 0.959 | S. cerevisiae deletion strains, locus YML120C, strain ndi1, hits give low values 0.99 | S. cerevisiae deletion strains, locus YML124C, strain tub3, hits give low values 0.968 | S. cerevisiae deletion strains, locus YMR058W, strain fet3, hits give low values 1.01 | S. cerevisiae deletion strains, locus YMR078C, strain ctf18, hits give low values 0.973 | S. cerevisiae deletion strains, locus YMR125W, strain sto1, hits give low values 0.95 | S. cerevisiae deletion strains, locus YMR129W, hits give low values 0.996 | S. cerevisiae deletion strains, locus YMR205C, strain PFK2, hits give low values 0.963 | S. cerevisiae deletion strains, locus YMR223W, strain ubp8, hits give low values 0.991 | S. cerevisiae deletion strains, locus YMR231W, strain pep5, hits give low values 0.994 | S. cerevisiae deletion strains, locus YMR263W, strain SAP30, hits give low values 0.997 | S. cerevisiae deletion strains, locus YMR307W, strain GAS1, hits give low values 1.02 | S. cerevisiae deletion strains, locus YNL067W, strain RPL9B, hits give low values 0.996 | S. cerevisiae deletion strains, locus YNL071W, strain lat1, hits give low values 0.984 | S. cerevisiae deletion strains, locus YNL128W, strain TEP1, hits give low values 0.991 | S. cerevisiae deletion strains, locus YNL153C, strain GIM3, hits give low values 1 | S. cerevisiae deletion strains, locus YNL183C, strain NPR1, hits give low values 0.937 | S. cerevisiae deletion strains, locus YNL209W, strain ssb2, hits give low values 0.978 | S. cerevisiae deletion strains, locus YNL233W, strain BNI4, hits give low values 1 | S. cerevisiae deletion strains, locus YNL248C, strain rpa49, hits give low values 0.932 | S. cerevisiae deletion strains, locus YNL250W, strain rad50, hits give low values 0.987 | S. cerevisiae deletion strains, locus YNL271C, strain bni1, hits give low values 0.974 | S. cerevisiae deletion strains, locus YNL298W, strain CLA4, hits give low values 0.975 | S. cerevisiae deletion strains, locus YNL307C, strain MCK1, hits give low values 0.962 | S. cerevisiae deletion strains, locus YNL322C, strain KRE1 (second series), hits give low values 0.978 | S. cerevisiae deletion strains, locus YNL322C, strain KRE1, hits give low values 0.991 | S. cerevisiae deletion strains, locus YNR049C, strain mso1, hits give low values 0.99 | S. cerevisiae deletion strains, locus YNR052C, strain pop2, hits give low values 0.953 | S. cerevisiae deletion strains, locus YOL006C, strain TOP1, hits give low values 0.929 | S. cerevisiae deletion strains, locus YOL012C, strain htz1 1.39 | S. cerevisiae deletion strains, locus YOL147C, strain pex11, hits give low values 0.978 | S. cerevisiae deletion strains, locus YOR001W, strain rrp6, hits give low values 0.993 | S. cerevisiae deletion strains, locus YOR061W, strain CKA2, hits give low values 1 | S. cerevisiae deletion strains, locus YOR069W, strain VPS5, hits give low values 0.998 | S. cerevisiae deletion strains, locus YOR070C, strain gyp1, hits give low values 0.979 | S. cerevisiae deletion strains, locus YOR080W, strain dia2, hits give low values 0.986 | S. cerevisiae deletion strains, locus YOR083W, strain WHI5, hits give low values 0.948 | S. cerevisiae deletion strains, locus YOR106W, strain vam3, hits give low values 0.995 | S. cerevisiae deletion strains, locus YOR136W, strain idh2, hits give low values 0.971 | S. cerevisiae deletion strains, locus YOR144C, strain elg1, hits give low values 0.96 | S. cerevisiae deletion strains, locus YOR184W, strain ser1, hits give low values 0.994 | S. cerevisiae deletion strains, locus YOR231W, strain MKK1, hits give low values 0.987 | S. cerevisiae deletion strains, locus YOR265W, strain rbl2, hits give low values 0.98 | S. cerevisiae deletion strains, locus YOR270C, strain vph1, hits give low values 0.914 | S. cerevisiae deletion strains, locus YOR290C, strain snf2, hits give low values 0.974 | S. cerevisiae deletion strains, locus YOR316C, strain cot1, hits give low values 0.958 | S. cerevisiae deletion strains, locus YPL051W, strain arl3, hits give low values 0.979 | S. cerevisiae deletion strains, locus YPL055C, strain LGE1, hits give low values 0.975 | S. cerevisiae deletion strains, locus YPL078C, strain atp4, hits give low values 0.974 | S. cerevisiae deletion strains, locus YPL106C, strain sse1, hits give low values 0.949 | S. cerevisiae deletion strains, locus YPL240C, strain hsp82, hits give low values 1.01 | S. cerevisiae deletion strains, locus YPL241C, strain CIN2, hits give low values 0.994 | S. cerevisiae deletion strains, locus YPL256C, strain CLN2, hits give low values 0.995 | S. cerevisiae deletion strains, locus YPR119W, strain clb2, hits give low values 0.977 | S. cerevisiae deletion strains, locus YPR141C, strain kar3, hits give low values 0.954 | S. cerevisiae deletion strains, locus YPR163C, strain tif3, hits give low values 0.971 | S. cerevisiae deletion strains, locus YPR167C, strain met16, hits give low values 0.958 | S. cerevisiae deletion strains, strain wtn01, hits give low values 0.979 | S. cerevisiae strains, strain wild type, hits give low values 1.01
